Experiment [1] can be described thus: NCI Yeast Anticancer Drug Screen. Data for the rad50 strain (AID 155).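 Also: 0% = growth of vehicle-only cultures of the same strain.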 The conditions noted are these: S. cerevisiae rad50 strain growth inhibition, hits give high values. The procedure, abridged:
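Vehicle-treated cultures provide the reference for the growth inhibition reported for compound-exposed, repair-deficient yeast.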

Experiment [2] is described as follows: NCI Yeast Anticancer Drug Screen. Data for the mec2-1 strain (AID 157). As to conditions: S. cerevisiae mec2-1 strain, hits give high values. The method in brief:
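Vehicle-treated cultures served as reference for growth inhibition of compound-exposed mec2-1 yeast.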

Experiment [3] in a line: NCI Yeast Anticancer Drug Screen. Data for the sgs1 mgt1 strain (AID 161).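 Also: 0% = growth of cultures given vehicle only.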 The conditions noted are these: S. cerevisiae sgs1 mgt1 strain, hits give high values. The procedure, abridged: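 Test agents were incubated with a DNA-repair-mutant yeast strain. Growth was then read and compared against vehicle-treated controls.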
The nature of experiment [4]: NCI Yeast Anticancer Drug Screen. Data for the cln2 rad14 strain (AID 165).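 Also: 0% = growth equal to vehicle treated cultures.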 The conditions noted are these: S. cerevisiae cln2 rad14 strain, hits give high values. The procedure, abridged: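 Each compound was tested on cln2 rad14 yeast. Inhibition of growth was calculated against vehicle-exposed controls.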
Experiment [5] is described as follows: NCI Yeast Anticancer Drug Screen. Data for the bub3 strain (AID 167). The conditions noted are these: S. cerevisiae bub3 mutant strain, hits give high values. The procedure, abridged:
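Mutant yeast screening strain plus compound; vehicle-treated cultures serve as the 0% inhibition reference.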

A short description of experiment [6]: NCI Yeast Anticancer Drug Screen. Data for the mlh1 rad18 strain (AID 175). As to conditions: S. cerevisiae mlh1 rad18 strain growth inhibition, hits give high values. The method in brief: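 Vehicle-treated cultures served as the reference for growth inhibition in a yeast strain carrying DNA damage repair alterations exposed to each compound.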
Setting [7] is: at 5.0 µM (retest, dose inferred, filed as 0.5).
Where [8] appears, read: at 50.0 µM (retest, dose inferred, filed as 5.0).

These results are taken from PubChem BioAssay (NCI).

This is part of a sample that, as a whole, favours compounds with a hit. Of some 79,000 tested, about 15% had one in any assay. Unmarked numbers belong to inactive results. Calls of active or inactive are those of the source. Rule as the data show it: active = growth inhibition above about 70%; inactive = the rest.

Regarding `CCCCCCCCCCCC(=O)N1CCCC1`, the growth inhibition in experiment [1] (setting [7]) is -1%; in experiment [1] (setting [8]), 99% (active); in experiment [1] (at 50.0 µM) it was 99.4% (active); in experiment [2] (setting [7]), -10%; in experiment [2] (setting [8]), 100% (active); in experiment [2] (at 50.0 µM) it was 99.5% (active). Also, the growth inhibition in experiment [3] (setting [7]) is 3%; in experiment [3] (setting [8]) it was 40%; in experiment [3] (at 50.0 µM), 96.8% (active); in experiment [4] (setting [7]), -3%; in experiment [4] (setting [8]), 99% (active); in experiment [4] (at 50.0 µM) it was 99.2% (active). The growth inhibition in experiment [5] (setting [7]) was -3%; in experiment [5] (setting [8]), 99% (active); in experiment [5] (at 50.0 µM), 99.5% (active); in experiment [6] (setting [7]), 7%; in experiment [6] (setting [8]) it was 99% (active); in experiment [6] (at 50.0 µM) it was 99.5% (active).

On to `COc1cc2oc(-c3ccc(O)cc3O)c(CC=C(C)C)c(=O)c2c(O)c1/C=C/C(C)C`, for which the growth inhibition in experiment [1] (setting [7]) is 17%; in experiment [1] (setting [8]), 97% (active); in experiment [1] (at 50.0 µM), 89.5% (active); in experiment [2] (setting [7]) it was 8%; in experiment [2] (setting [8]), 98% (active); in experiment [2] (at 50.0 µM), 90.7% (active). For the same molecule, the growth inhibition in experiment [3] (setting [7]) was 10%; in experiment [3] (setting [8]) it was 97% (active); in experiment [3] (at 50.0 µM), 91% (active); in experiment [4] (setting [7]), 24%; in experiment [4] (setting [8]), 98% (active); in experiment [4] (at 50.0 µM), 88.8% (active). The growth inhibition in experiment [5] (setting [7]) was 11%; in experiment [5] (setting [8]), 97% (active); in experiment [5] (at 50.0 µM), 88.8% (active); in experiment [6] (setting [7]) it was 9%; in experiment [6] (setting [8]), 97% (active); in experiment [6] (at 50.0 µM) it was 90.3% (active).

With `CCC[CH2][Sn]([CH2]CCC)([S]/C(C#N)=N/N=C/c1ccc(N(C)C)cc1)[S]/C(C#N)=N/N=C/c1ccc(N(C)C)cc1`, the growth inhibition in experiment [1] (setting [7]) is 57%; in experiment [1] (setting [8]) it was 98% (active); in experiment [1] (at 50.0 µM), 97% (active); in experiment [2] (setting [7]), 66%; in experiment [2] (setting [8]) it was 98% (active); in experiment [2] (at 50.0 µM), 92.5% (active). The growth inhibition is 52% in experiment [3] (setting [7]); 98% (active) in experiment [3] (setting [8]); 95.8% (active) in experiment [3] (at 50.0 µM); 40% in experiment [4] (setting [7]); 94% (active) in experiment [4] (setting [8]); 95% (active) in experiment [4] (at 50.0 µM). In addition, the growth inhibition in experiment [5] (setting [7]) is 64%; in experiment [5] (setting [8]), 99% (active); in experiment [5] (at 50.0 µM) it was 95.8% (active); in experiment [6] (setting [7]) it was 72% (active); in experiment [6] (setting [8]), 98% (active); in experiment [6] (at 50.0 µM) it was 95.9% (active).

For `CCCCCCCCCCCCCCCCC1CCc2ccccc21` (stereo not given), the growth inhibition in experiment [1] (setting [7]) is 4%; in experiment [1] (setting [8]), 4%; in experiment [1] (at 50.0 µM), 56.8%; in experiment [2] (setting [7]) it was -2%; in experiment [2] (setting [8]), -6%; in experiment [2] (at 50.0 µM), 64.3%. Moreover, the growth inhibition is 11% in experiment [3] (setting [7]); 13% in experiment [3] (setting [8]); 79.4% (active) in experiment [3] (at 50.0 µM); 23% in experiment [4] (setting [7]); 28% in experiment [4] (setting [8]); 89.8% (active) in experiment [4] (at 50.0 µM). For the same molecule, the growth inhibition in experiment [5] (setting [7]) was 38%; in experiment [5] (setting [8]), 39%; in experiment [5] (at 50.0 µM), 75.8% (active); in experiment [6] (setting [7]), -2%; in experiment [6] (setting [8]), 11%; in experiment [6] (at 50.0 µM), 86% (active).

As for `C1CCC(OC2CCCCO2)OC1` (stereo not given), the growth inhibition is -2% in experiment [1] (setting [7]); 76% (active) in experiment [1] (setting [8]); 70.3% (active) in experiment [1] (at 50.0 µM); -22% in experiment [2] (setting [7]); 36% in experiment [2] (setting [8]); 21.2% in experiment [2] (at 50.0 µM). For the same molecule, the growth inhibition is -11% in experiment [3] (setting [7]); 56% in experiment [3] (setting [8]); 62.1% in experiment [3] (at 50.0 µM); -2% in experiment [4] (setting [7]); 66% in experiment [4] (setting [8]); 65.2% in experiment [4] (at 50.0 µM). For the same molecule, the growth inhibition was -8% in experiment [5] (setting [7]); 71% (active) in experiment [5] (setting [8]); 77.3% (active) in experiment [5] (at 50.0 µM); -9% in experiment [6] (setting [7]); 92% (active) in experiment [6] (setting [8]); 66% in experiment [6] (at 50.0 µM).

As to `c1cc(C2=NCCN2)ccc1Nc1ccc(-c2cc3ccc(C4=NCCN4)cc3[nH]2)cc1`, the growth inhibition in experiment [1] (setting [7]) is 99% (active); in experiment [1] (setting [8]) it was 99% (active); in experiment [1] (at 50.0 µM), 58.1%; in experiment [2] (setting [7]), 99% (active); in experiment [2] (setting [8]) it was 98% (active); in experiment [2] (at 50.0 µM), 99.2% (active). Also, the growth inhibition is 99% (active) in experiment [3] (setting [7]); 99% (active) in experiment [3] (setting [8]); 51.3% in experiment [3] (at 50.0 µM); 99% (active) in experiment [4] (setting [7]); 99% (active) in experiment [4] (setting [8]); 98.9% (active) in experiment [4] (at 50.0 µM). In addition, the growth inhibition in experiment [5] (setting [7]) was 99% (active); in experiment [5] (setting [8]), 99% (active); in experiment [5] (at 50.0 µM) it was 99.3% (active); in experiment [6] (setting [7]) it was 99% (active); in experiment [6] (setting [8]) it was 99% (active); in experiment [6] (at 50.0 µM) it was 98.5% (active).

Consider `C=C(Cl)C(=NC(C)(C)C)Nc1ccccc1C`, for which the growth inhibition was 27% in experiment [1] (setting [7]); 53% in experiment [1] (setting [8]); 69.3% in experiment [1] (at 50.0 µM); 20% in experiment [2] (setting [7]); 56% in experiment [2] (setting [8]); 74.9% (active) in experiment [2] (at 50.0 µM). Also, the growth inhibition is 25% in experiment [3] (setting [7]); 61% in experiment [3] (setting [8]); 81.4% (active) in experiment [3] (at 50.0 µM); 29% in experiment [4] (setting [7]); 37% in experiment [4] (setting [8]); 66% in experiment [4] (at 50.0 µM). In addition, the growth inhibition in experiment [5] (setting [7]) is 22%; in experiment [5] (setting [8]), 60%; in experiment [5] (at 50.0 µM) it was 83.8% (active); in experiment [6] (setting [7]), 30%; in experiment [6] (setting [8]), 80% (active); in experiment [6] (at 50.0 µM), 40.1%.

On to `O=C1c2ccccc2-c2ccccc2C(=O)C1(Br)Br`, for which the growth inhibition was -5% in experiment [1] (setting [7]); 8% in experiment [1] (setting [8]); 89.8% (active) in experiment [1] (at 50.0 µM); -1% in experiment [2] (setting [7]); -5% in experiment [2] (setting [8]); 91.1% (active) in experiment [2] (at 50.0 µM). The growth inhibition in experiment [3] (setting [7]) was 3%; in experiment [3] (setting [8]), -11%; in experiment [3] (at 50.0 µM), 88.3% (active); in experiment [4] (setting [7]) it was -8%; in experiment [4] (setting [8]), -4%; in experiment [4] (at 50.0 µM), 47.3%. The growth inhibition in experiment [5] (setting [7]) was -7%; in experiment [5] (setting [8]), -18%; in experiment [5] (at 50.0 µM) it was 66.7%; in experiment [6] (setting [7]), 0%; in experiment [6] (setting [8]), -7%; in experiment [6] (at 50.0 µM) it was 96.4% (active).

For `Cc1ccc(N2C(=O)C(C)SC23C(=O)Nc2ccc(Cl)cc23)cc1` (stereo not given), the growth inhibition was -8% in experiment [1] (setting [7]); 99% (active) in experiment [1] (setting [8]); 98.5% (active) in experiment [1] (at 50.0 µM); 9% in experiment [2] (setting [7]); 99% (active) in experiment [2] (setting [8]); 98.8% (active) in experiment [2] (at 50.0 µM). Moreover, the growth inhibition in experiment [3] (setting [7]) was -3%; in experiment [3] (setting [8]), 98% (active); in experiment [3] (at 50.0 µM), 37.4%; in experiment [4] (setting [7]) it was 0%; in experiment [4] (setting [8]), 98% (active); in experiment [4] (at 50.0 µM), 97.8% (active). Besides, the growth inhibition in experiment [5] (setting [7]) is -8%; in experiment [5] (setting [8]), 98% (active); in experiment [5] (at 50.0 µM), 98.8% (active); in experiment [6] (setting [7]) it was 1%; in experiment [6] (setting [8]) it was 99% (active); in experiment [6] (at 50.0 µM), 89% (active).

As for `COc1ccc(C(=O)Cc2nc3nnc(NC(=O)Nc4ccc(Cl)cc4)n3nc2CC(=O)c2ccc(OC)cc2)cc1`, the growth inhibition in experiment [1] (setting [7]) was 2%; in experiment [1] (setting [8]) it was 96% (active); in experiment [1] (at 50.0 µM), 93.1% (active); in experiment [2] (setting [7]), 7%; in experiment [2] (setting [8]), 98% (active); in experiment [2] (at 50.0 µM) it was 94.9% (active). Moreover, the growth inhibition in experiment [3] (setting [7]) is 1%; in experiment [3] (setting [8]) it was 98% (active); in experiment [3] (at 50.0 µM), 94.8% (active); in experiment [4] (setting [7]), -1%; in experiment [4] (setting [8]) it was 97% (active); in experiment [4] (at 50.0 µM), 93.5% (active). The growth inhibition was 7% in experiment [5] (setting [7]); 98% (active) in experiment [5] (setting [8]); 96.2% (active) in experiment [5] (at 50.0 µM); 4% in experiment [6] (setting [7]); 97% (active) in experiment [6] (setting [8]); 95.1% (active) in experiment [6] (at 50.0 µM).
